Screens (PubChem BioAssay)
Only some compounds are listed: those with a hit (about 2.6% of all), similar ones and a draw of the others.
HSP90 refold inh – inhibitors of HSP90 luciferase refolding in rabbit reticulocyte lysate | AID 1789 | 290,000 tested, 0.91% active | luciferase refolding luminescence, 3 h | inhibition, % at 5.6 µM;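 active = inhibition above the screen-wide mean plus 3 SD, computed separately per campaign, cut at about 16% in these data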;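 note: 0% = DMSO wells and 100% = 60 µM geldanamycin wells; inhibitors lower the luminescence because luciferase stays unfolded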
aDG glyco up – increases alpha dystroglycan glycosylation; Pro5-aDG cells, alpha-DG glycosylation AlphaScreen (IIH6); 0% Pro5, 100% B10-LARGE cell signal; activation, % at 10 µM; 360,000 tested, 0.22% active; AID 624168;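 active = activation of at least 8% versus controls, or a plate z-score of at least 8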;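 note: Pro5 are CHO cells carrying HIG-tagged alpha-DG that lacks glycosylation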
LMP1 NFkB inh – inhibitors of Epstein-Barr LMP1-induced NF-kappaB reporter; 350,000 tested, 0.69% active; AID 504558; LMP1-induced NF-kappaB luciferase reporter cells, luminescence; inhibition, % at 12.5 µM; in the data active = inhibition above about 41%;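 note: 0% = neutral control wells and 100% = reference inhibitor control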
TROY NFkB inh – inhibitors of TROY-dependent NF-kB signaling; Q293 LMP1-TROYcd NF-kB luciferase reporter, 4 h; inhibition, % at 10 µM; 360,000 tested, 0.98% active; AID 1347056;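 active = compounds whose plate-normalised and pattern-corrected inhibition of the luciferase reporter signal at the single screening dose is 50% or more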
TWEAK Fn14 block – inhibitors of TWEAK-Fn14 interaction signaling; TWEAK-stimulated Fn14 reporter cells, luciferase luminescence, 8 h; inhibition, % at 10 µM; 360,000 tested, 2% active; AID 1159606; in the data active = inhibition above about 50%
LGR2 inh – blocks bursicon-induced cAMP signaling via Drosophila LGR2 | 380,000 tested, 0.35% active | HEK293 LGR2, CRE-luciferase, bursicon-stimulated, 4 h | inhibition, % at 9.99 µM;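 active = drop in luminescence signal, shown as inhibition above about 50% in the replicate tests, limit read from the data, passing the limit was not always enough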;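 note: agonist challenge used bursicon conditioned medium at about half maximal strength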
* hit, by the source's call; ? = inconclusive; . = no result given.

SMILES | HSP90 refold inh | aDG glyco up | LMP1 NFkB inh | TROY NFkB inh | TWEAK Fn14 block | LGR2 inh
O=C(CCCOc1ccc(Cl)cc1Cl)N1CCN(c2ccccn2)CC1 | 1.0 | 0.0 | 4.1 | 36.0 | -11.5 | 31.3
Cc1cccc(C)c1NC(=O)CN(C)C(=O)c1cccc(S(=O)(=O)N2CCN(c3ccccc3)CC2)c1 | 1.4 | 0.3 | 3.2 | 22.5 | -8.4 | -1.1
C[C@@H]1CN([C@H](C)CO)C(=O)c2cccc(NC(=O)Nc3ccc4c(c3)OCO4)c2O[C@@H]1CN(C)Cc1ccc(-c2ccccc2)cc1 | . | . | . | . | . | 10.0
CCN(CC)c1ccc(C(=C2C=CC(=[N+](CC)CC)C=C2)c2ccc(N(CC)CC)cc2)cc1 | . | -1.5 | 36.0 | 90.8* | 103.0* | .
COc1cccc(/C=N/n2c(-c3ccco3)nc3ccccc3c2=O)c1 | -0.8 | -0.3 | 3.5 | -9.7 | 0.7 | -9.8
COC(=O)c1ccccc1NC(=S)NC(=O)c1ccc(C)cc1 | -0.6 | 0.1 | -1.9 | -14.6 | 35.4 | -3.4
C[C@@H]1CN([C@@H](C)CO)C(=O)c2cc(N(C)C)ccc2O[C@@H](C)CCCCO[C@@H]1CN(C)C(=O)Nc1ccc(C(F)(F)F)cc1 | . | . | . | . | . | 5.1
Cc1ccc2nc(-c3ccc(SCC(=O)O)nc3)[nH]c2c1 | 9.2 | 0.0 | 12.4 | 6.5 | 28.1 | .
CCCNC(=O)c1ccccc1C(=O)NCCC | 0.7 | 0.2 | -2.2 | 2.1 | 89.3* | -8.9
Cc1cc(C)c(S(=O)(=O)/N=C2\C=C(NS(=O)(=O)c3ccccc3)C(=O)c3ccccc32)c(C)c1 | -4.7 | 0.1 | -0.1 | 17.7 | -1.2 | -5.5
COC(=O)C[C@@H]1C[C@H]2c3cc(NC(=O)Nc4ccc(F)cc4)ccc3O[C@H]2[C@H](CO)O1 | . | . | . | . | . | 23.7
Cn1nnnc1Sc1ncnc2scc(-c3ccccc3)c12 | 3.1 | 0.2 | 33.8 | 33.5 | 28.3 | 28.6
Cc1ccc(S(=O)(=O)c2c(N)n(CCC(C)C)c3nc4ccccc4nc23)cc1 | 3.4 | 2.5 | -12.0 | 73.3* | 44.3 | .
Cc1cc(SCC(=O)Nc2ccccc2)n2ncc(-c3ccccc3)c2n1 | -1.7 | -0.1 | 3.8 | 62.5* | 32.0 | -2.8
CO[C@@H]1CN(C)C(=O)c2ccc(NC(=O)c3cc(C)on3)cc2OC[C@H](C)NC[C@@H]1C | . | . | . | . | . | 13.4
CCCNC(=O)C[C@H]1CC[C@@H]2[C@@H](COc3ccc(NC(=O)Cc4ccccc4)cc3C(=O)N2C)O1 | . | . | . | . | . | -5.0
O=C(CCN1CCCCC1)NCC[C@H]1CC[C@H](NS(=O)(=O)c2cccc(Cl)c2)[C@@H](CO)O1 | . | . | . | . | . | 2.4
N=NC(=O)c1ccccc1Nc1c(O)[nH]c2ccccc12 | . | 0.0 | 2.5 | 6.1 | 52.8* | 4.9
O=C(c1ccccc1)N1CC(=O)N2[C@@H](CO)[C@H](c3ccc(C#Cc4ccccc4)cc3)[C@@H]2C1 | . | . | . | . | . | 14.2
COc1cccc(NC(=O)N[C@@H]2C=C[C@H](CC(=O)Nc3ccc(-c4ccccc4)cc3)O[C@H]2CO)c1 | . | . | . | . | . | 12.7
O=c1ccc2ccccc2c2ccccc12 | . | -0.1 | . | 52.1* | 93.9* | 3.4
O=C1/C(=C\c2ccc(Cl)c(Cl)c2)CN(C(=O)CCN2CCOCC2)C/C1=C/c1ccc(Cl)c(Cl)c1 | . | -0.5 | 2.5 | 77.5* | 106.6* | 90.6*
CCn1c(=O)c2c(cnn2C)c2ccccc21 | -1.1 | 1.0 | 46.7* | 43.0 | 58.1* | .
O=S(=O)(c1ccc(F)cc1)N1CCCCN2[C@H](CO)[C@H](c3ccc(-c4ccccc4)cc3)[C@@H]2C1 | . | . | . | . | . | 37.0
COc1cc(NC(=O)C2=C(N3CCOCC3)/C(=C\c3ccc(Cl)cc3Cl)CC2)cc(OC)c1OC | 10.6 | 0.0 | 19.5 | 34.4 | 51.6* | -8.2
SMILES | HSP90 refold inh | aDG glyco up | LMP1 NFkB inh | TROY NFkB inh | TWEAK Fn14 block | LGR2 inh
Cc1oc(-c2cc(F)ccc2F)nc1CN1CCN(c2ncnc3ccccc23)CC1 | -0.5 | 3.6 | 18.5 | 28.5 | 52.2* | 4.9
Cc1cccc(N2CCN(S(=O)(=O)c3ccc4c(c3)CCN4C(=O)CCC(=O)O)CC2)c1C | 1.2 | -0.1 | 7.1 | 13.5 | -3.2 | .
Cc1ccc(-n2c(=O)c3c(c4cc(C)ccc4n3C)n(CC(=O)NCC3CCCO3)c2=O)cc1 (stereo not drawn) | . | -0.2 | 48.9* | -2.3 | -7.8 | -5.3
CN1C2CCC1/C(=C\c1ccc(F)cc1)C(=O)/C2=C/c1ccc(F)cc1 | 2.1 | -0.4 | -73.6 | -13.8 | 64.6* | 9.8
Cc1ccc(-c2nc(-c3ccncc3)no2)cc1 | 9.3 | 0.1 | 2.6 | -26.4 | 39.7 | -63.3
Clc1cccc(CN2CCCCCC2)c1 | -0.2 | 0.0 | 80.2* | -9.5 | 2.1 | -7.9
COc1ccc(C(=O)c2c(C(F)(F)F)oc3c2C(=O)c2ccccc2C3=O)cc1OC | 0.6 | 5.7* | 24.0 | 51.1* | 58.2* | .
CC(C)c1nnc(NC(=O)c2cccc(-n3cnnn3)c2)s1 | 0.9 | 0.0 | -2.8 | -16.0 | -10.3 | .
O=S(=O)(N[C@H]1CC[C@H](CCn2cc(C3(O)CCCC3)nn2)O[C@@H]1CO)c1ccc(Cl)cc1 | . | . | . | . | . | -16.1
O=C(Nc1cccc(O)c1)C(=O)Nc1ccccn1 | 37.0* | 0.3 | 0.7 | 38.9 | 75.7* | 77.8*
COc1cccc(-c2ccc([C@H]3[C@H](CO)N(C(=O)C4CC4)C34CN(C(C)=O)C4)cc2)c1 | . | . | . | . | . | 17.3
Cc1[nH]c2ccccc2c1/C=N/Nc1ccccn1 | -2.3 | . | . | . | . | -2.8
O=C(OCC(=O)N1CCc2ccccc21)c1ccccc1[N+](=O)[O-] | . | 0.2 | -33.2 | 49.9 | 59.7* | 37.5
C[C@H]1CN([C@@H](C)CO)S(=O)(=O)c2ccc(-c3ccc(C#N)cc3)cc2O[C@H]1CN(C)C | . | . | . | . | . | -11.0
COc1cc(OC)c2c(-c3cccc(-c4ccc(CO)cc4)c3)cc(=O)oc2c1 | . | 2.7 | 10.1 | 41.4 | 74.6* | .
O=c1[nH]c(Nc2nc3ccccc3o2)nc2c1CCCC2 | 1.1 | 0.8 | 74.5* | 75.5* | 97.9* | -5.5
Cn1nnnc1Sc1ncnc2scc(Br)c12 | . | -0.3 | 26.8 | 67.5* | 99.2* | ?
Cc1cccc(-n2c(C)cc(C=C3C(=O)c4ccccc4C3=O)c2C)c1 | 0.2 | 0.6 | 9.8 | 79.7* | 91.9* | 18.6
O=S(=O)(CCSc1ccccn1)c1nc2ccccc2s1 | -3.5 | 0.6 | -1.0 | 33.6 | 61.2* | 39.0
Cc1ccc(S(=O)(=O)Nc2nnc(CC(C)(C)C)s2)cc1 | 4.0 | -0.1 | 0.8 | -21.9 | 108.5* | -7.8
S=C1SCN(Cc2ccccn2)CN1Cc1ccco1 | -0.1 | 0.0 | 25.4 | 4.6 | -2.9 | .
COC(=O)c1c(NC(=O)C2COc3ccccc3O2)sc2c1CCN(C(C)=O)C2 (stereo not drawn) | 6.0 | 0.1 | 13.9 | 29.7 | 55.0* | 17.3
Cc1ccc(-c2cnc3cc(C)nn3c2)cc1 | 12.8 | 0.1 | 32.4 | 17.7 | 73.7* | -11.1
